Test results published in PubChem BioAssay (EPA / NIEHS).
Calls of active or inactive are those of the source. The calls were made as follows: active = hit-call score of the fitted dose curve at least 0.9, where 1 is the maximum; inactive = score below 0.9.

assay: ATG_PPRE_CIS: Attagene CIS-FACTORIAL HepG2 Assay for human Peroxisome Proliferator-activated Response Element (PPRE) (AID 2282958); details: HepG2 PPRE cis-element reporter, Attagene transcription factor profiling; actives raise or lower the signal
Protocol: ATG_CIS is a cell-based, multiplexed-readout assay that uses HepG2, a human liver cell line, with measurements taken at 24 hours after chemical dosing in a 24-well plate.ATG_PPRE_CIS is one of 52 assay component(s) measured or calculated from the ATG_CIS assay. It is designed to make measurements of mRNA induction, a form of inducible reporter, as detected with fluorescence intensity signals by Reverse transcription polymerase chain reaction (RT-PCR) and Capillary electrophoresis technology.Data from the assay component ATG_PPRE_CIS was analyzed into 1 assay endpoint. This assay endpoint, ATG_PPRE_CIS, was analyzed with bidirectional fitting relative to DMSO as the negative control and baseline of activity. Using a type of inducible reporter, measures of mRNA for gain or loss-of-signal activity can be used to understand the reporter gene at the transcription factor-level as they relate to the gene PPARA and PPARD and PPARG. Furthermore, this assay endpoint can be referred to as a primary readout, because this assay has produced multiple assay endpoints where this one serves a reporter gene function. To generalize the intended target to other relatable targets, this assay endpoint is annotated to the nuclear receptor intended target family, where the subfamily is non-steroidal.
Human liver HepG2 cells are transiently transfected with multiple reporter transcription units (MRTUs) in 6-well plates using FuGene 6 reagent (Roche; 3 ml FuGene/1 mg DNA). The MRTU constructs are regulated by a cis-regulating element (promoter). […] A major difference between the CIS and TRANS system is that in CIS activities of endogenous TFs are measured, whereas the TRANS assay evaluates changes in activities of exogenous, chimeric NR-Gal4 proteins. […] At the end of 24 hour incubation, total RNA was isolated using TriZol reagent (Invitrogen). The isolated RNA is then reverse-transcribed using oligo(dT) primer and Mo-MLV reverse transcriptase (Invitrogen) with DNAse I (Ambion) treatment for 30 min. The one-tenth of the produced cDNA was amplified by PCR using Taq DNA polymerase (Invitrogen) and two reporter sequence-specific primers. The PCR products were fluorescently labeled by primer extension with 6-arboxyfluorescein (6-FAM) 5'-labeled reporter sequence-specific primer (2 min at 95 C, 20 s at 68 C and 10 min at 72 C) and these products were digested with 5U of HpaI (New England Biolabs) for 2h at 37 C. The fragments were purified using Qiaquick PCR columns (Qiagen), analyzed on an ABI 3130xL genetic analyzer (Applied Biosystems) with peak positions identified by using a set of X-rhodamine (ROX)-labeled MapMarker1000 molecular weight standards (BioVentures). The raw capillary electrophoresis data was processed using Attagraph software (Attagene).

Compound | outcome | AC50
Cc1cc(-c2cc(C)c(N)c(C)c2)cc(C)c1N | inactive | 
C=CC(=O)[O][Sn]([CH2]CCC)([CH2]CCC)[CH2]CCC |  | 0.00687 µM (active)
O=S(=O)(F)C(F)(F)C(F)(F)C(F)(F)C(F)(F)F | inactive | 
CC(C)(c1ccccc1)c1cc(-n2nc3ccccc3n2)c(O)c(C(C)(C)c2ccccc2)c1 | inactive | 
CC(C=O)Cc1ccc2c(c1)OCO2 (stereo not given) | inactive | 
COP(=S)(OC)Oc1cc(Cl)c(I)cc1Cl | inactive | 
COC(F)(C(F)(F)C(F)(F)F)C(F)(C(F)(F)F)C(F)(F)F (stereo not given) | inactive | 
Cc1cc(C(F)(C(F)(F)F)C(F)(F)F)ccc1NC(=O)c1cccc(I)c1C(=O)NC(C)(C)CS(C)(=O)=O | inactive | 
Fc1cccc(Cl)c1CCl | inactive | 
c1ccc2sc(SNC3CCCCC3)nc2c1 | inactive | 
CCCCOC(C)=O | inactive | 
CC(C)(C)c1cc([N+](=O)[O-])cc(C(C)(C)C)c1O |  | 12.8 µM (active)
N#CCCC(Br)(C#N)CBr (stereo not given) | inactive | 
C=CC(=O)OCC(COC(=O)C=C)(COC(=O)C=C)COC(=O)C=C | inactive | 
C#C[C@]1(O)CC[C@H]2[C@@H]3CCC4=CC(=O)CC[C@]4(C)[C@H]3CC[C@@]21C | inactive | 
FC(F)OCC(F)(F)C(F)(F)F | inactive | 
Cc1ccccc1OP(=O)(Oc1ccccc1)Oc1ccccc1 | inactive | 
CN(C)CCN(C)C | inactive | 
O=C(Cc1ccccc1)OCCc1ccccc1 | inactive | 
CCCCCCCCCCCCCl | inactive | 

Compound | outcome | AC50
COc1nn(C(=O)NS(=O)(=O)c2ccccc2OC(F)(F)F)c(=O)n1C | inactive | 
O=C1C=CC(=O)c2ccccc21 | inactive | 
Nc1cccnc1 | inactive | 
O=C(NC(=O)c1c(F)cccc1F)Nc1cc(Cl)c(F)c(Cl)c1F | inactive | 
Clc1cnc(Oc2ccc(Oc3ncc(Cl)cc3Cl)cc2)c(Cl)c1 | inactive | 
O=C(N[C@H]1CN2CCC1CC2)c1ccc2c(c1)OCCO2 |  | 100 µM (active)
C=CCN=C=S | inactive | 
O=[N+]([O-])c1cc([As](=O)(O)O)ccc1O | inactive | 
N#CS | inactive | 
O=C(O)COc1ccc(Cl)cc1 | inactive | 
OC[C@@H](O)[C@H]1O[C@@H]2O[C@H](C(Cl)(Cl)Cl)O[C@@H]2[C@H]1O | inactive | 
Cc1cc(Cl)ccc1N | inactive | 
CC(C)[N+](=O)[O-] | inactive | 
Cc1cccc(OP(=O)(Oc2cccc(C)c2)Oc2cccc(C)c2)c1 | inactive | 
C#CCOC(=O)/C=C(C)/C=C/CC(C)CCCC(C)C (stereo not given) | inactive | 
CCCCS(=O)(=O)Cl | inactive | 
CCOC(=O)CCN(SN(C)C(=O)Oc1cccc2c1OC(C)(C)C2)C(C)C | inactive | 
Brc1ccc(Oc2c(Br)cc(Br)cc2Br)c(Br)c1 | inactive | 
CCOP(=S)(OCC)SCSc1cc(Cl)ccc1Cl | inactive | 
Oc1ccc(Cc2ccc(O)cc2)cc1 |  | 38.8 µM (active)
